# Results from the supplement of paper PMC6555819.
# What was measured:
# Test in all cases: PBM binding z-score (relative to random genomic background probes); higher = stronger binding; sequences stand for … in GC…GCGATTGACAGCGTAGAATGAAGG
# [1] = test system: FXR:RXRa (NR concentration 270 nM, RXRa partner concentration 90 nM)
# Summary of the method: (§1)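 Random background probes are the reference for binding z-scores. These scores derive from regression-normalized fluorescence on custom Agilent 4×180K protein-binding microarrays incubated 1 h with ligand-free nuclear receptor dimers. Binding was detected with antibodies against each partner (one per run).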
# [2] = test system: LXRa:RXRa (NR concentration 270 nM, RXRa partner concentration 90 nM)
# Summary of the method: as §1
# [3] = test system: LXRa homodimer (NR concentration 270 nM)
# Summary of the method: as §1
# [4] = test system: LXRb:RXRa (NR concentration 270 nM, RXRa partner concentration 90 nM)
# Summary of the method: as §1
# [5] = test system: LXRb homodimer (NR concentration 270 nM)
# Summary of the method: as §1
# [6] = test system: PPARa:RXRa (NR concentration 270 nM, RXRa partner concentration 90 nM)
# Summary of the method: as §1
# [7] = test system: PPARg:RXRa (NR concentration 180 nM, RXRa partner concentration 90 nM)
# Summary of the method: as §1
# [8] = test system: PPARg:RXRa 270nM:90nM, anti-RXR (NR concentration 270 nM, RXRa partner concentration 90 nM)
# Summary of the method: as §1
# [9] = test system: PPARg:RXRa 30nM:10nM, anti-RXR (NR concentration 30 nM, RXRa partner concentration 10 nM)
# Summary of the method: as §1
# [10] = test system: PPARg:RXRa 90nM:30nM, anti-RXR (NR concentration 90 nM, RXRa partner concentration 30 nM)
# Summary of the method: as §1
Sequence,PBM binding z-score [1],PBM binding z-score [2],PBM binding z-score [3],PBM binding z-score [4],PBM binding z-score [5],PBM binding z-score [6],PBM binding z-score [7],PBM binding z-score [8],PBM binding z-score [9],PBM binding z-score [10]
CCGACTGCGGCATAAGGTTACCATAAGCCAGCCC,0.434,1.84,-0.038,0.877,-0.74,0.702,0.575,0.243,-0.468,-0.29
CCTCGGAGGACGACAGGAGGTCAGAGCTGCCAGA,0.759,1.38,0.305,1.13,-0.711,1.8,0.288,0.213,-0.596,-0.215
CCGTACGGGTCACGAGGTTATAGCACGACGAGCG,6.63,4.94,0.31,4.08,-0.283,5.88,6.72,6.37,2.37,4.99
TAGCCTAGATCATTCAGGGGCCAGTATAGAAAGC,-0.33,-0.505,-0.351,-0.00287,-0.168,0.0623,0.276,0.125,-0.256,-0.407
GGAACGAGGGCAAAGTTGATCGCATCTGTCGACG,1.11,0.829,-0.561,0.545,-0.311,3.82,6.68,6.95,5.94,7.29
GCTAGTTGGTCAGTAAAAGGTCACACCCCGGTCG,2.85,4.02,4.42,3.74,0.781,4.19,2.69,4.11,2.14,3.78
CGTCAAAGTTCAAGGTAACGGAACAGAAAGCAGC,6.15,5.59,2.26,3.12,0.735,4.63,4.57,5.32,2.47,4.21
TCGAGTAGGTTAGTCGGGCCATTCAGCCAACATA,-0.164,-0.373,-0.481,-0.437,-1.41,0.324,-0.134,0.911,0.94,0.798
CGAACTCGGTCATCCAGGACAGTGAATACATTGA,1.39,0.744,0.283,0.275,-0.494,0.964,1.14,0.895,0.134,0.455
CAGCCTAGCTCAGGGCCAGTATAGGAGGAACGTT,-1.13,-1.14,-0.395,-1.15,-1.28,-1.21,-0.195,-1.24,-1.24,-1.17
TCTCGGAGGACACGAAGGTCAGAACTTTCCAGAG,0.92,1.16,0.605,1.31,-0.708,1.69,0.527,1.59,2.55,1.96
ATCGCTAGGTAACAAGTTCAGTGAAAGAGAGGAC,-0.045,0.0443,-0.0365,-0.0294,-0.328,0.506,0.393,0.468,-0.139,0.219
TAGCCTAGGTCAGATCGGGCAAGTATACGCTATA,1.87,1.1,-0.305,0.779,-0.322,1.74,0.654,0.623,-0.284,0.343
TCCGACAGGTGAAGGTAACTCAGGTACGCAGTCG,0.658,1.48,-0.467,0.558,-0.785,0.847,0.493,1.09,2.1,1.34
ACAGACAGGTTAGTGAAGGTAACTCAGCTGGACG,0.616,0.393,-0.196,-0.21,-0.3,0.259,0.68,0.049,-0.22,0.0314
ACTATTAGTTGAGACGAGGGCATCCGATAGGTTG,0.433,-0.0452,0.0875,-0.216,0.112,0.0329,0.689,-0.118,0.0451,0.0642
ACAGACAGGTTATGAAGGTAACTCAGGCTATCAT,0.409,0.85,0.14,0.672,0.2,1.21,0.876,0.402,-0.0537,0.403
TCGATTAGTTGAAGGGCAACCGACGAGTCCGTTT,0.259,0.194,-0.152,0.106,-0.503,0.295,-0.114,1.19,2.74,1.85
ATATGTAGGTTAAGGGTCACTCAGGTTGGTTCGC,4.78,4.46,1.96,4.27,1.2,6.85,11.8,10.2,10.8,11.2
